The panel holds about 83,000 compounds, 20% with a hit somewhere; the sample as a whole holds those more often.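 A percent growth of 40 corresponds to 60% growth inhibition; 0 means no net growth; -100 means all cells died. Active threshold: below 10.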 Values without a mark were called inactive. Active and inactive are the calls of the source.

Common to all, as to assay: NCI-60 one-dose screen, 48 h (100 = growth as untreated, 0 = no growth, -100 = all killed)
Common to all, as to conditions: 10 µM

Test [1] relates to BT-549 breast.
The test system of test [2] is SW-620 colon.
For test [3], the system named is MCF7 breast.
For test [4], the system named is HCT-116 colon.
The test system of test [5] is HCC-2998 colon.
The test system of test [6] is MDA-MB-435 melanoma.
Test [7] deals with KM12 colon.

As to `CC(=O)N1C/C(=C/c2ccc(Cl)cc2)C(=O)/C(=C/c2ccc(Cl)cc2)C1`, the growth was -27.2% (active) in test [1]; -62.4% (active) in test [2]; -48.4% (active) in test [3]; -66.4% (active) in test [4]; -85.1% (active) in test [5].

In the case of `COc1cc(C(=C2O[C@@H]([C@H]3COC(C)(C)O3)[C@H]3OC(C)(C)O[C@@H]23)c2cc(OC)c(OC)c(OC)c2)cc(OC)c1OC`, the growth in test [1] was 111%; in test [6], 113%; in test [3], 103%; in test [4], 96.4%; in test [7], 107%.

With `O=c1[nH]c2ccc(Cl)cc2c2ccccc12`, the growth in test [1] is 100%; in test [2], 102%; in test [3] it was 93.1%; in test [4] it was 38.4%; in test [5] it was 52.4%; in test [7] it was 65.2%.

`Oc1[nH]c2cc(Cl)ccc2c1/C=c1/ccc2c(c1)N=C(c1cc(F)cc(F)c1)N=2`: the growth in test [1] is 37.5%; in test [2], 24.8%; in test [3], 11%; in test [4], 18.8%; in test [5] it was 58%; in test [7], 13.1%.

As for `COC(=O)c1ccc(=O)oc1`, the growth in test [1] was 104%; in test [6] it was 106%; in test [3], 100%; in test [4], 97.7%.

With `COc1ccc(/C(=C2/O[C@@H]([C@H]3COC(C)(C)O3)[C@H]3OC(C)(C)O[C@@H]23)c2cc(OC)c(OC)c(OC)c2)cc1O`, the growth was 67.5% in test [1]; -10.2% (active) in test [6]; 60.9% in test [3]; 78.1% in test [4]; 5.71% (active) in test [7].

With `COc1ccc2nc3ccccc3c(NCCNCC(C)O)c2c1` (stereo not given), the growth was 30.9% in test [1]; 0.102% (active) in test [2]; 4.08% (active) in test [3]; 0.194% (active) in test [4]; -11.8% (active) in test [5]; 9.48% (active) in test [7].

With `CCC1(C(C)C)NC(=O)NC1=O` (stereo not given), the growth was 104% in test [1]; 106% in test [6]; 103% in test [3]; 101% in test [4]; 104% in test [7].

As to `CC(C)=CCc1cc(O)cc2c1OC(C=C(C)C)C1=C2C(=O)C2=C(C1=O)S(=O)(=O)CCN2` (stereo not given), the growth in test [1] was 58.9%; in test [2], 4.52% (active); in test [3], -50% (active); in test [4], -8.73% (active); in test [5] it was 36.4%; in test [7] it was 69.2%.

Regarding `Cc1cc(Cl)nc(N(CCCNc2ccnc3cc(Cl)ccc23)Cc2cccs2)n1`, the growth in test [1] is 24.7%; in test [2], 11.8%; in test [3] it was 10.7%; in test [4], 3.08% (active); in test [5], 0.165% (active); in test [7], 12.8%.

`COc1cc([C@@H]2c3cc4c(cc3C(Br)[C@H]3COC(=O)[C@H]23)OCO4)cc(OC)c1OC` (stereo not given in full): the growth in test [1] was -12.7% (active); in test [6] it was -42% (active); in test [3] it was -10.4% (active); in test [4] it was -34.7% (active).

For the compound `CC1(C)Cc2c(sc3ncn4nc(-c5ccc(O)cc5)nc4c23)CO1`, the growth was 65.1% in test [1]; 94.5% in test [2]; 66.5% in test [3]; 81.7% in test [4]; 118% in test [5].

As to `COc1ccccc1CNCCN1C(=O)c2ccc3c4c(ccc(c24)C1=O)C(=O)N(CCNCc1ccccc1OC)C3=O`, the growth in test [1] was -94% (active); in test [6], -80.2% (active); in test [3], -69.2% (active); in test [4], -92.6% (active); in test [7], -96.6% (active).

In the case of `CC(=O)N1N=C(c2ccc(Cl)cc2)CC1c1sc(Cl)nc1Cl` (stereo not given), the growth in test [1] was 89.9%; in test [2], 102%; in test [3], 85.9%; in test [4], 75.9%; in test [5], 94.8%; in test [7], 93.5%.

Turning to `COc1ccc2c(c1)O/C(=C\c1ccc([N+](=O)[O-])s1)C2=O`, the growth was 7.31% (active) in test [1]; -56.3% (active) in test [2]; 21.4% in test [3]; -23.4% (active) in test [4]; 11.9% in test [5].

Turning to `CCN(CCCCCCCCCCN1CC(=O)N(CCCCCCCCCCN(CC)Cc2ccccc2OC)CC1=O)Cc1ccccc1OC`, the growth is -50.7% (active) in test [1]; -72% (active) in test [6]; -89.2% (active) in test [3]; -95.2% (active) in test [4]; -76.2% (active) in test [7].

Take `COc1cc(/C=C/C(=O)c2ccc(Cl)cc2)ccc1OS(=O)(=O)c1ccc(C)cc1`: the growth is 134% in test [1]; 6.82% (active) in test [2]; 11.2% in test [3]; 12.9% in test [4]; 112% in test [5]; 81.2% in test [7].

`Cc1[nH]nc2c1C(c1cnn(C)c1)C(C#N)=C(N)O2` (stereo not given): the growth was 102% in test [1]; 102% in test [2]; 98% in test [3]; 104% in test [4]; 110% in test [5].

Regarding `N=C(N)c1ccc(-c2ccc(-c3cccs3)s2)cc1`, the growth is 93.2% in test [1]; -66.2% (active) in test [2]; -79.4% (active) in test [3]; -67.1% (active) in test [4]; -69.5% (active) in test [5].

For `N=C(N)c1ccc(-c2ccc(-c3cccs3)o2)cc1`, the growth in test [1] is 85.2%; in test [2], -47.9% (active); in test [3], 3.09% (active); in test [4] it was 7.25% (active); in test [5], -66% (active).

Take `Nc1nc(Nc2ccccc2)n[nH]1`: the growth in test [1] was 88.8%; in test [2], 107%; in test [3] it was 95.8%; in test [4], 97.7%; in test [5], 98.1%; in test [7] it was 107%.

Take `COc1cc(-c2cc(/C=C/C(=O)c3ccc(N)cc3)[nH]n2)cc(OC)c1OC`: the growth in test [1] was -28.7% (active); in test [6], 6.15% (active); in test [2], -38.1% (active); in test [4] it was -81.5% (active); in test [5], -75.4% (active); in test [7], -35.1% (active).

With `CC(=O)c1cc(Cl)ccc1O`, the growth in test [1] was 105%; in test [2] it was 95.9%; in test [3], 105%; in test [4] it was 102%; in test [5] it was 97.4%; in test [7], 96.2%.

On to `CC1CN(Cc2ccccc2)C(=O)NC1=O` (stereo not given), for which the growth is 103% in test [1]; 110% in test [2]; 94.8% in test [3]; 106% in test [4]; 110% in test [5].

Turning to `Cc1cc(O)c(C(C)(C)C)cc1Sc1cc(C(C)(C)C)c(O)cc1C`, the growth was 65.9% in test [1]; 54.8% in test [6]; 34.7% in test [3]; 29% in test [4]; 47% in test [7].

Consider `COc1ccc(OC)c2c1C(=O)CC2C` (stereo not given), for which the growth in test [1] is 120%; in test [2] it was 105%; in test [3], 99.6%; in test [4], 111%; in test [5] it was 113%; in test [7] it was 103%.

As to `N=c1nc(N)ncn1-c1ccccc1`, the growth in test [1] was 107%; in test [2] it was 107%; in test [3], 92.4%; in test [4] it was 97.4%; in test [5], 101%; in test [7], 108%.

In the case of `CCN(CC)CCCOCCCNc1cc(OC)cc2cccnc12`, the growth in test [1] is 103%; in test [2], 99.9%; in test [3], -3.69% (active); in test [4] it was 94.5%; in test [5], 83.9%; in test [7] it was 102%.

`O=C(NN1C(=O)CSC1c1ccc(Cl)cc1)c1cccnc1` (stereo not given): the growth in test [1] was 102%; in test [6], 87.3%; in test [3] it was 111%; in test [4], 86.9%; in test [7], 94.2%.

Take `COc1cc(NC(=O)CCSc2nc3ccc(C)cc3c(=O)n2Cc2ccccc2)cc(OC)c1OC`: the growth is 95.5% in test [1]; 84.5% in test [2]; 77.6% in test [3]; 35% in test [4]; 112% in test [5].

In the case of `COc1cc(CNCCCCCCN2C(=O)c3cccc4cccc(c34)C2=O)ccc1O`, the growth in test [1] was 83.2%; in test [2], 57.9%; in test [3] it was 11.4%; in test [4] it was 31.4%; in test [5], -21.3% (active).

`COc1ccc2c(c1)sc1nc(-c3ccccc3)c(-c3ccsc3)n12`: the growth is -39.6% (active) in test [6]; 19.4% in test [2]; 13.5% in test [3]; 30.8% in test [4]; 11.6% in test [5]; 19.4% in test [7].

Regarding `COc1ccc(-c2nc(-c3nc4cc(Cl)c(F)cc4[nH]3)c3ccccn23)cc1`, the growth is 64.4% in test [6]; 71.6% in test [2]; 58.1% in test [3]; 71.4% in test [4]; 72.2% in test [5].

In the case of `O=C(Nc1cccc(-n2cc(-c3ccncc3)c(-c3ccc(O)c(Cl)c3)n2)c1)c1cc(C(F)(F)F)cc(C(F)(F)F)c1`, the growth in test [6] was 52%; in test [2] it was 67.7%; in test [3] it was 27.3%; in test [4] it was 44.1%; in test [5], 33.3%.

For the compound `COc1ccc(OC)c(/C=C/c2nc(SCc3ccccc3)n(-c3ccc(Cl)cc3)n2)c1`, the growth in test [1] is 61.8%; in test [2], 28.2%; in test [3] it was 52.9%; in test [4] it was 20.2%; in test [5], 73.1%; in test [7], 31.1%.

Consider `COc1ccc(C2CC(c3ccc(N(C)C)cc3)=NN2c2ccc(S(N)(=O)=O)cc2)cc1` (stereo not given), for which the growth in test [6] is 36.9%; in test [2], 58%; in test [3], 20.5%; in test [4], 18.7%; in test [5], 75%.

`C#Cc1ccc(-n2c(/C=C/c3ccc4ccccc4n3)nc3ncccc3c2=O)cc1`: the growth in test [6] was -11.5% (active); in test [2], -51% (active); in test [3], 6.42% (active); in test [4], -25% (active); in test [5], -75.3% (active).

`Cc1ccc(-c2nc(/C=C3/C(=O)N(C)c4ccc(F)cc43)c3ccccn23)cc1`: the growth in test [6] is 111%; in test [2], 105%; in test [3] it was 78.6%; in test [4] it was 89.3%; in test [5] it was 104%; in test [7] it was 101%.

Regarding `COc1cc(CNc2ccccc2C(=O)N2CCN(C(=O)c3cc(-c4cc(OC)c(OC)c(OC)c4)n4nc(-c5ccccc5)cc4n3)CC2)cc(OC)c1OC`, the growth in test [6] was -47.6% (active); in test [2] it was 26.3%; in test [3], 6.61% (active); in test [4], 21.6%; in test [5], 40.3%; in test [7] it was 17.8%.

The record behind these values is PubChem BioAssay (NCI).
